This is an account of results in PubChem BioAssay (NCATS).

Assay [1] in a line: qHTS of pediatric cancer cell lines to identify multiple opportunities for drug repurposing: Primary screen for BT-37 cells (AID 1347094). Further: potency means the concentration at half of the fitted maximal effect. An outline of the steps:
(§1)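 Plated cells (500-1,000 per well, growth media) were allowed to settle for 5 hours, treated with compound dilutions for 48 hours, then lysed with CellTiter-Glo for 15 min at room temperature before luminescence reading.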
(qHTS replaces the single test concentration by a dilution series.)

Assay [2] can be described thus: qHTS of pediatric cancer cell lines to identify multiple opportunities for drug repurposing: Primary screen for NB-EBc1 cells (AID 1347095). Further: potency means the concentration at half of the fitted maximal effect. A digest of the protocol:
as §1

Assay [3] is described as follows: qHTS of pediatric cancer cell lines to identify multiple opportunities for drug repurposing: Primary screen for U-2 OS cells (AID 1347096). Further: nearly all actives have a fitted effect of over 50% in size. Further: potency means the concentration at half of the fitted maximal effect. A digest of the protocol: (§2)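 Viability after 48 h compound treatment at 37C, 500-1,000 cells/well, read as ATP luminescence with CellTiter-Glo. Primary screens used 11-point (MIPE, 0.78 nM-46 µM) or 8-point (NPC, 0.59 nM-46 µM) final concentrations; follow-up screens used 11-point dilutions.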

Assay [4] can be described thus: qHTS of pediatric cancer cell lines to identify multiple opportunities for drug repurposing: Primary screen for Saos-2 cells (AID 1347097). Further: nearly all actives have a fitted effect of over 40% in size. Further: potency means the concentration at half of the fitted maximal effect. A digest of the protocol: as §1
Assay [5] in a line: qHTS of pediatric cancer cell lines to identify multiple opportunities for drug repurposing: Primary screen for NB1643 cells (AID 1347099). Further: nearly all actives have a fitted effect of over 50% in size. Further: potency means the concentration at half of the fitted maximal effect. A digest of the protocol: as §1
Assay [6] in a line: qHTS of pediatric cancer cell lines to identify multiple opportunities for drug repurposing: Primary screen for LAN-5 cells (AID 1347100). Further: potency means the concentration at half of the fitted maximal effect. A digest of the protocol: as §2
A short description of assay [7]: qHTS of pediatric cancer cell lines to identify multiple opportunities for drug repurposing: Primary screen for BT-12 cells (AID 1347101). Further: nearly all actives have a fitted effect of over 25% in size. Further: potency means the concentration at half of the fitted maximal effect. An outline of the steps:
(§3)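 Cells (500-1,000/well) rested 5 h, then received compounds for 48 h; metabolically active cells were measured by CellTiter-Glo luminescence. Final concentrations spanned up to 46 µM (MIPE, 11-point) or 0.59 nM-46 µM (NPC, 8-point) in primary screens, 11-point in follow-ups.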

Assay [8] is described as follows: qHTS of pediatric cancer cell lines to identify multiple opportunities for drug repurposing: Primary screen for Rh18 cells (AID 1347102). Further: nearly all actives have a fitted effect of over 65% in size. Further: potency means the concentration at half of the fitted maximal effect. An outline of the steps: as §2
Assay [9] in a line: qHTS of pediatric cancer cell lines to identify multiple opportunities for drug repurposing: Primary screen for OHS-50 cells (AID 1347103). Further: nearly all actives have a fitted effect of over 40% in size. Further: potency means the concentration at half of the fitted maximal effect. A digest of the protocol:
as §3

Assay [10] can be described thus: qHTS of pediatric cancer cell lines to identify multiple opportunities for drug repurposing: Primary screen for RD cells (AID 1347104). Further: nearly all actives have a fitted effect of over 55% in size. Further: potency means the concentration at half of the fitted maximal effect. A digest of the protocol: as §1
A short description of assay [11]: qHTS of pediatric cancer cell lines to identify multiple opportunities for drug repurposing: Primary screen for MG 63 (6-TG R) cells (AID 1347105). Further: nearly all actives have a fitted effect of over 50% in size. Further: potency means the concentration at half of the fitted maximal effect. An outline of the steps:
as §1

A short description of assay [12]: qHTS of pediatric cancer cell lines to identify multiple opportunities for drug repurposing: Primary screen for control Hh wild type fibroblast cells (AID 1347106). Further: nearly all actives have a fitted effect of over 55% in size. Further: potency means the concentration at half of the fitted maximal effect. An outline of the steps:
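Cells (500-1,000/well) in growth media were settled 5 h at 37 degrees C, then given compounds for 48 h. Viability was read as CellTiter-Glo luminescence. Primary runs used MIPE at 11 points (0.78 nM-46 µM) and NPC at 8 points (0.59 nM-46 µM); follow-ups used 11 points.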

Assay [13] in a line: qHTS of pediatric cancer cell lines to identify multiple opportunities for drug repurposing: Primary screen for Rh30 cells (AID 1347107). Further: nearly all actives have a fitted effect of over 75% in size. Further: potency means the concentration at half of the fitted maximal effect. An outline of the steps: as §2
Assay [14] can be described thus: qHTS of pediatric cancer cell lines to identify multiple opportunities for drug repurposing: Primary screen for Rh41 cells (AID 1347108). Further: nearly all actives have a fitted effect of over 70% in size. Further: potency means the concentration at half of the fitted maximal effect. A digest of the protocol: as §1
Assay [15] is described as follows: qHTS of pediatric cancer cell lines to identify multiple opportunities for drug repurposing: Primary screen for SK-N-SH cells (AID 1347098). Further: nearly all actives have a fitted effect of over 65% in size. Further: potency means the concentration at half of the fitted maximal effect. An outline of the steps: as §3
Assay [16] in a line: qHTS of pediatric cancer cell lines to identify multiple opportunities for drug repurposing: Confirmatory screen for A673 cells (AID 1347110). Further: nearly all actives have a fitted effect of over 65% in size. A digest of the protocol:
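A673 cells at 500-1,000 cells/well were dosed 5 h after plating, in dilution series up to 46 uM final; primary runs used 8 or 11 points and confirmatory runs used 11 points. Viability was read by CellTiter-Glo luminescence after 48 h, against DMSO and 2.3 uM bortezomib controls.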

The nature of assay [17]: qHTS of pediatric cancer cell lines to identify multiple opportunities for drug repurposing: Confirmatory screen for SK-N-MC cells (AID 1347111).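 Further: cells exposed to compound for 48 h before the readout; nearly all actives have a fitted effect of over 70% in size.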 An outline of the steps:
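SK-N-MC cells at 500-1,000 cells/well in growth media were pre-incubated 5 h, then exposed to compounds at 11-point dilutions for 48 h at 37 degrees C, 5% CO2. Viability was read as CellTiter-Glo luminescence.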

Assay [18] in a line: qHTS of pediatric cancer cell lines to identify multiple opportunities for drug repurposing: Primary screen for SK-N-MC cells (AID 1347093). Further: potency means the concentration at half of the fitted maximal effect. An outline of the steps: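 Metabolically active cells were quantified by ATP-dependent luminescence (CellTiter-Glo, 15 min at room temperature) following 48 h treatment. Cells had been plated at 500-1,000 per well and settled for 5 h beforehand.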

Results filed as inconclusive are left out. Active and inactive are the calls of the source. The call rests on the fitted dose curve; in most records, active means well fitted curve in the direction sought with a large enough effect; inconclusive means small, poorly fitted or top-dose-only effect, or another doubt; inactive means no such curve, though single readings can be large; an effect the other way counts as inactive or inconclusive.

`c1cc(CN2CCCNCCNCCCNCC2)ccc1CN1CCCNCCNCCCNCC1`: the Potency entry in assay [1], in assay [2], in [3], in assay [4], in [5] and in assay [6] was “inactive” each time. In addition, the Potency entry in [7], in [8], in assay [9], in [10], in [11] and in assay [12] was “inactive” each time. For the same compound, the Potency entry in [13] and in [14] was “inactive” each time.

`Nc1nc(=O)n([C@H]2C[C@H](O)[C@@H](CO)O2)cc1F`: in [2], the Potency is 3.72 µM (active). Further, the Potency result in [3], in assay [4], in [15], in assay [5], in assay [8] and in [9] was “inactive” throughout. In addition, the Potency entry in assay [10], in assay [12], in assay [13] and in [14] was “inactive” throughout.

`Cn1cnc(=N)c2[nH]cnc21`: the Potency was 1.37 µM (active) in [1]; 0.662 µM (active) in [2]; 2.35 µM (active) in [3]; 0.743 µM (active) in assay [4]; 1.92 µM (active) in assay [15]; 0.166 µM (active) in assay [5]. For the same compound, the Potency in [6] was 0.418 µM (active); in [7], 1.53 µM (active); in assay [8] it was 0.264 µM (active); in [9] it was 0.109 µM (active); in [10], 0.935 µM (active); in assay [11], 1.48 µM (active). The results for the Potency in assay [13] and in [14] were 14.8 µM (active) and 0.469 µM (active), respectively. Moreover, the Potency result in assay [12], in assay [16] and in assay [17] was “inactive” each time.

For the compound `CC(=CC(=O)Nc1ccccc1C(=O)O)c1ccc2ccccc2c1`, the Potency in assay [18] was 8.33 µM (active). Also, the Potency entry in assay [3], in assay [6], in assay [7], in assay [11] and in assay [13] was “inactive” throughout.

Consider `C=C1C(=O)O[C@H]2[C@@H]1CCC(C)=CCC[C@@]1(C)O[C@@H]21`, for which the Potency in [2] is 5.26 µM (active); in [4], 3.32 µM (active); in assay [15], 24.1 µM (active); in assay [5], 8.33 µM (active); in assay [6] it was 7.43 µM (active); in [7], 21.7 µM (active). For the same compound, the Potency in assay [8] is 23.5 µM (active); in [9], 4.85 µM (active); in assay [10] it was 18.7 µM (active); in assay [13] it was 18.7 µM (active); in [14] it was 11.8 µM (active). Further, in assay [12], the Potency entry was “inactive”.

Consider `C=C(C)[C@@H]1CC[C@]2(C(=O)O)CC[C@]3(C)[C@H](CC[C@@H]4[C@@]5(C)CC[C@H](O)C(C)(C)[C@@H]5CC[C@]43C)[C@@H]12`, for which the Potency result in assay [1], in [3], in [15], in assay [5], in assay [6] and in assay [7] was “inactive” each time. Besides, the Potency entry in [8], in assay [10], in assay [11] and in assay [12] was “inactive” throughout. For the same compound, the Potency in assay [4] was 18.7 µM (active).

Regarding `CCCNS(=O)(=O)Nc1ncnc(OCCOc2ncc(Br)cn2)c1-c1ccc(Br)cc1`, the Potency entry in assay [1], in [2], in [3], in assay [4], in [15] and in assay [6] was “inactive” throughout. Further, the Potency entry in [8], in assay [9], in [10], in assay [11], in assay [12] and in assay [13] was “inactive” throughout.

Consider `CCN(C(=O)c1c(O)c2c(Cl)cccc2n(C)c1=O)c1ccccc1`, for which the Potency in assay [1] is 21.7 µM (active). The Potency result in assay [2], in assay [3], in [15], in assay [5], in assay [6] and in assay [8] was “inactive” each time. Moreover, the Potency entry in assay [10], in [11], in assay [12] and in assay [13] was “inactive” throughout.

`CCCCCN=C(N)NN=Cc1c[nH]c2ccc(OC)cc12`: the Potency is 3.72 µM (active) in [18], 9.68 µM (active) in assay [9] and 18.7 µM (active) in [10]. The Potency result in assay [15], in [12] and in assay [13] was “inactive” in each case.

With `C[C@H]1C[C@H]2[C@@H]3CCC4=CC(=O)C=C[C@]4(C)[C@@H]3C(=O)C[C@]2(C)[C@@]1(O)C(=O)CO`, the Potency entry in assay [1], in [2], in [3], in assay [4], in [15] and in assay [5] was “inactive” throughout. In addition, the Potency entry in [6], in [7], in [8], in [10], in assay [12] and in assay [13] was “inactive” in each case. Also, in [14], the Potency result is “inactive”.

Regarding `CCCCOc1ccc(C(=O)Nc2ccc(F)cc2F)cc1`, the Potency result in assay [1], in assay [2], in assay [3], in assay [4], in assay [6] and in assay [7] was “inactive” throughout. The Potency entry in assay [8], in assay [9], in [10], in assay [12], in [13] and in [14] was “inactive” throughout.

In the case of `Cc1noc(-c2ccc(CSCCC(=O)O)cc2)c1NC(=O)OC(C)c1ccccc1Cl` (configuration not stated), the Potency result in assay [1], in [2], in assay [3], in [4], in assay [15] and in assay [6] was “inactive” each time. Further, the Potency result in assay [7], in assay [10], in assay [12], in assay [13] and in [14] was “inactive” each time.

For the compound `CC(C)c1cc(C(C)C)c(CC(=O)NS(=O)(=O)Oc2c(C(C)C)cccc2C(C)C)c(C(C)C)c1`, the Potency is 24.3 µM (active) in assay [1]; 14.8 µM (active) in assay [2]; 18.7 µM (active) in assay [4]; 16.6 µM (active) in assay [5]; 27.3 µM (active) in [9]. The Potency result in assay [3], in [15], in assay [8], in assay [12] and in assay [13] was “inactive” each time.

On to `Cc1cc(C(=O)NOCCO)c(Nc2ccc(I)cc2F)n(C)c1=O`, for which the values for the Potency in assay [18] and in assay [15] were 0.662 µM (active) and 2.15 µM (active), respectively. Also, the Potency result in assay [4], in assay [8], in [12], in assay [13] and in assay [14] was “inactive” in each case.

Regarding `COc1ccc(CCC(=O)c2c(O)cc(O[C@@H]3O[C@H](CO)[C@@H](O)[C@H](O)[C@@H]3O[C@@H]3O[C@@H](C)[C@H](O)[C@@H](O)[C@@H]3O)cc2O)cc1O`, the Potency entry in assay [1], in assay [2], in assay [3], in [4], in assay [6] and in [7] was “inactive” in each case. The Potency result in [8], in assay [9] and in assay [11] was “inactive” each time. In addition, the Potency in assay [15] was 13.6 µM (active); in [5] it was 13.2 µM (active); in assay [10], 13.2 µM (active); in assay [12], 3.72 µM (active).

Regarding `Cc1cnc(NC(=O)Nc2cc(Br)c(C)cc2OC[C@@H]2CNCCO2)cn1`, the Potency in assay [18] is 0.166 µM (active); in [2], 1.05 µM (active); in assay [6], 1.87 µM (active); in [9] it was 1.37 µM (active). Also, the Potency entry in assay [15], in [7], in assay [8], in [10], in assay [12] and in [13] was “inactive” throughout. For the same compound, the Potency entry in [14] is “inactive”.
